Results on 4 molecules are retold here after PubChem BioAssay.

The nature of assay [1]: P. berghei load reduction in hepatocytes – cell-based, HepG2, luciferase luminescence, HepG2 viability, primary screen (AID 624349; in the data active = parasite load remaining mostly below about 12%, no sharp cut-off; inactive = mostly above about 10%;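 also: 100% = mean of DMSO negative control wells on the same plate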). The note with it: P. berghei liver stage in HepG2, luciferase luminescence, concentration not given here; parasite load remaining: stronger effect = lower value; viability: measured here: HepG2 viability without parasites.
The nature of assay [2]: signal quenchers or enhancers, Cy5 substrate/SSB – biochemical, NIH Clinical Collection, E. coli SSB, artefact control for HCV NS3 helicase inhibitor project (AID 743268; call rule not given here). The conditions noted are these: Cy5-oligo bound E. coli SSB, fluorescence interference.
For assay [3], the system named is Hepatitis C virus NS3 helicase. Put plainly: blockers of NS3h binding to DNA – biochemical, fluorescence polarization, NIH Clinical Collection, primary screen (AID 743270; call rule not given here). The note with it: NS3 helicase binding to Cy5-dT15 DNA, stronger effect = higher value, concentration not given here. A general note: In fluorescence polarisation assays a small probe gives low polarisation when free and higher when bound to something large.

For assay [4], the target named is Single-stranded DNA-binding protein (Escherichia coli (strain K12)) (UniProt P0AGE0). The experiment in a line: SSB-ssDNA binding inhibitors – biochemical, fluorescence polarization, NIH Clinical Collection, counter-screen for HCV NS3 helicase inhibitor project (AID 743271; in the data active = inhibition above about 28%). The conditions noted are these: E. coli SSB-DNA binding, stronger effect = higher value, concentration not given here.

Assay [5] in a line: compounds distorting NS3 helicase fluorescence signal – biochemical, NIH Clinical Collection, artefact control for HCV NS3 helicase inhibitor project (AID 743272; call rule not given here;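 also: HCV NS3 helicase with a Cy5 labelled single stranded DNA probe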). The conditions noted are these: fluorescence interference counterscreen, HCV NS3 helicase assay; stronger effect = lower value.
Assay [6] deals with Neuropilin-2 / VEGF-C interaction (human). Put plainly: small molecules blocking Neuropilin-2/VEGF-C interaction – biochemical, microplate binding format, z-score (AID 743281; call rule not given here). The conditions noted are these: microplate NRP2/VEGF-C binding assay; stronger effect = lower value.
The nature of assay [7]: modulation of C. elegans fzo-1 (AID 1259413; call rule not given here;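 also: fzo-1 mutant C. elegans worms in liquid wells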). The conditions noted are these: C. elegans fzo-1 modulator screen, mean read-out; stronger effect = higher value.
Assay [8] is described as follows: viability loss with induced miR-34 in A549 – imaging, A549 dox-inducible miR-34, nuclei and caspase counts, primary screen (AID 1347080;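 active = compounds whose cell count with miR-34 switched on is under 0.7 times the count with it off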). The note with it: A549 miR-34 inducible, Hoechst nuclei count, 48 h.
The nature of assay [9]: galactose survival enhancers in mitochondrial complex I cybrids – cell-based, galactose medium, ATP luminescence, primary screen (AID 1645843;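 active = z-score of at least 1.8 in each of two replicates, scored against plate mean and spread of sample wells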;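 also: positive z means more ATP and so rescue of galactose-driven cybrid death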). The conditions noted are these: complex I mutant cybrid cells, 72 h, stronger effect = higher value.
The test system of another assay is F380Y. The experiment in a line: BK channel mutant inhibitors and activators – cell-based, U2OS BacMam, thallium flux, beta subunits, selectivity assay, profiling panel (AID 1259406).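 Also: initial slope of Thallos dye fluorescence rise after thallium is added; log ratio against the mean of 0.3% DMSO vehicle wells on the same plate.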 The conditions noted are these: U2OS BacMam BK variants, at 30 µM.
The test system of another assay is F380Y/beta1. Described as above. The note with it: U2OS BacMam BK variants, at 30 µM.
Another assay has as its system F380Y/beta2Delta. The description is as above. The conditions noted are these: U2OS BacMam BK variants, at 30 µM.
The test system of the next assay is F380Y/beta4. The assay is described as above. The conditions noted are these: U2OS BacMam BK variants, at 30 µM.
Assay [10] has as its target Calcium-activated potassium channel subunit alpha-1 (Homo sapiens) + Leucine-rich repeat-containing protein 26 (Homo sapiens) (UniProt Q12791+Q2I0M4). The description is as above. The conditions noted are these: U2OS BacMam BK variants, F380Y/Slo1WT/gamma1, at 30 µM.
The next assay has as its system R275C. The assay is described as above. The conditions noted are these: U2OS BacMam BK variants, at 30 µM.
In another assay the test system is R275C/beta1. The description is as above. The conditions noted are these: U2OS BacMam BK variants, at 30 µM.
In the next assay the test system is R275C/beta2Delta. The assay is described as above. The note with it: U2OS BacMam BK variants, at 30 µM.
The next assay has as its system R275C/beta4. Described as above. The note with it: U2OS BacMam BK variants, at 30 µM.
Another assay deals with R275C/Slo1WT/beta2. The assay is described as above. The note with it: U2OS BacMam BK variants, at 30 µM.
Setting [11] is: measured here: relative caspase fold change +Dox/-Dox.
Where [12] appears, read: measured here: total cells with miR-34 induction, stronger effect = lower value.
Setting [13] is: measured here: total cells without miR-34 induction.

“And” between values parts separate entries of the source, which are not always exact repeats. Identical values can stand only once. The source made the active and inactive calls.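 The calls were made as follows, unless noted: active = thallium flux through the channel raised or lowered by more than 3 SD from vehicle-only wells, actives on both sides; inactive = the rest.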

Chain of Calcium-activated potassium channel subunit alpha-1 (Homo sapiens) + Leucine-rich repeat-containing protein 26 (Homo sapiens) (Q2I0M4 whole entry, looked up, one chain of several): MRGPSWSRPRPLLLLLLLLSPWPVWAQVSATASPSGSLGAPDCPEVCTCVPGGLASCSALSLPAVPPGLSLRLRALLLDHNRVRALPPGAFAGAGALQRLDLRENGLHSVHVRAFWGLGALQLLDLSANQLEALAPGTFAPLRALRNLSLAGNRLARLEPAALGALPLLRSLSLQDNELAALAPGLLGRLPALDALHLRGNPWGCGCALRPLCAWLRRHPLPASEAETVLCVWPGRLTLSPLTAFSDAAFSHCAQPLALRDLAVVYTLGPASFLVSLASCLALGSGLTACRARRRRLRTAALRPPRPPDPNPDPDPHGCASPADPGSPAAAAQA

One may read the viability as a per cent measure of how many cells are alive, often set against a control. As usually defined, the inhibition is the change of the read-out against control, counted positive when it falls. As for `CN1C(=O)CN=C(c2ccccc2)c2cc(Cl)ccc21`, in assay [1], the parasite load remaining is 122% (inactive). The molecule also came in with a viability in assay [1] of 81.8%. The values for the fluorescence ratio in [2] and in [5] were 1.03 (inactive) and 1.02 (inactive), respectively. Further, the figures for the inhibition in [3] and in [4] were -1.98% (inactive) and 0.67% (inactive), respectively. For the same molecule, the z-score in assay [6] is -0.636 (inactive); in [9] it was 1.09 (inactive). The mean signal in assay [7] was 240 (inactive). The values for the fold change in assay [8] (stronger effect = lower value) and in assay [8] (setting [11]) were 0.967 (inactive) and 1.74, respectively. Further, the cell count in assay [8] (setting [12]) was determined as 9270; in [8] (setting [13]) it was 9590. Also, the log fold change Tl+ flux in the assay with F380Y was 0.00227 (inactive); with F380Y/beta1, -0.0264 (inactive); with F380Y/beta2Delta, 0.0204 (inactive); in the assay with F380Y/beta4, 0.0209 (inactive); in assay [10], -0.0437 (inactive); in the assay on R275C, -0.0487 (inactive). Moreover, the log fold change Tl+ flux was -0.07 (inactive) with R275C/beta1, -0.0058 (inactive) with R275C/beta2Delta, 0.0195 (inactive) in the assay with R275C/beta4 and 0.0176 (inactive) in the assay with R275C/Slo1WT/beta2.

For `CN1CC[C@@H](c2ccc(F)cc2)[C@H](COc2ccc3c(c2)OCO3)C1`, in [1], the parasite load remaining was 84.5% (inactive). Further, in [1], the viability came out at 65.3%. Also, the values for the fluorescence ratio in assay [2] and in assay [5] were 1.01 (inactive) and 0.93 (inactive), respectively. The inhibition in assay [3] was 2.77% (inactive); in assay [4], 0.67% (inactive). Besides, the z-score in assay [6] was -0.473 (inactive). Besides, the log fold change Tl+ flux in the assay on F380Y was 0.106 (inactive); in the assay on F380Y/beta1, 0.0692 (inactive); in the assay with F380Y/beta2Delta it was 0.045 (inactive); with F380Y/beta4, 0.102 (active); in assay [10], -0.0237 (inactive); in the assay on R275C, -0.0665 (inactive). The log fold change Tl+ flux in the assay with R275C/beta1 is 0.146 (active); in the assay on R275C/beta2Delta it was 0.0265 (inactive); with R275C/beta4, 0.0863 (active); in the assay on R275C/Slo1WT/beta2, -0.033 (inactive).

`COc1ccc(CCN)cc1OC`: in [1], the parasite load remaining was 69.1% (inactive). The same molecule showed a viability in assay [1] of 72%. The fluorescence ratio is 0.93 (inactive) in assay [2] and 0.92 (inactive) in [5]. Also, the inhibition is -0.22% (inactive) in [3] and 5.91% (inactive) in assay [4]. Moreover, the z-score is -0.441 (inactive) in [6] and 0.46 (inactive) in [9]. In addition, the mean signal in assay [7] was 274 (inactive). Moreover, the fold change was 1.12 (inactive) in [8] (stronger effect = lower value) and 0.533 in [8] (setting [11]). Further, the cell count in assay [8] (setting [12]) came out at 8740; in [8] (setting [13]) it was 7830. The log fold change Tl+ flux is -0.0565 (inactive) with F380Y; 0.00413 (inactive) with F380Y/beta1; -0.0175 (inactive) in the assay on F380Y/beta2Delta; -0.0433 (inactive) in the assay with F380Y/beta4; -0.00222 (inactive) in [10]; -0.00436 (inactive) with R275C. Besides, the log fold change Tl+ flux is -0.0128 (inactive) in the assay with R275C/beta1, -0.00532 (inactive) in the assay on R275C/beta2Delta, -0.0169 (inactive) in the assay with R275C/beta4 and -0.0122 (inactive) with R275C/Slo1WT/beta2.

As for `CCCCC/C=C\C/C=C\C/C=C\C/C=C\CCCC(=O)Nc1ccc(O)cc1`, the parasite load remaining in [1] is 94.1% (inactive). This molecule also returned a viability in [1] of 87.5%. Moreover, the values for the fluorescence ratio in assay [2] and in assay [5] were 0.87 (inactive) and 0.88 (inactive), respectively. Also, the inhibition in assay [3] is 0.4% (inactive); in assay [4] it was 4.52% (inactive). Besides, the results for the z-score in assay [6] and in assay [9] were 0.572 (inactive) and -0.695 (inactive), respectively. Further, the mean signal in assay [7] was 245 (inactive). Moreover, the fold change in assay [8] (stronger effect = lower value) is 1.04 (inactive) and 0.798 (inactive); in assay [8] (setting [11]), 0.71 and 1.12. Further, the cell count is 5430 and 5550 in assay [8] (setting [12]); 5220 and 6950 in assay [8] (setting [13]).
